Bioassay records deposited in PubChem BioAssay by several laboratories.
Hits are enriched below; roughly 2.8% of the tested compounds scored in any of these assays.
PP1 counter – PP1-alpha phosphatase inhibitors, primary screen, counter-screen for PP5 inhibitor project, biochemical, fluorescence, OMFP substrate, single point | Serine/threonine-protein phosphatase PP1-alpha catalytic subunit (Homo sapiens), P62136 | purified PP1alpha | inhibition, % at 6.7 µM | 320,000 compounds, 0.9% hits | AID 2235, 2010;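 active = inhibition above the mean inhibition of all tested compounds plus 3 SD, computed separately for each screening campaign, cut at about 15% in these data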
SKKanGAS inh – S. pyogenes SKKanGAS growth inhibitors in kanamycin, primary screen, streptokinase expression inhibitor project, SKKanGAS strain, BacTiter-Glo luminescence. 6 h. inhibition, % at 7.5 µM. 300,000 compounds, 1.3% hits. AID 1662, 2009;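 active = mean replicate score, as percent of positive control median, at least 50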;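 also: strain carries kanamycin resistance gene driven by streptokinase promoter and grows in 40 µg/ml kanamycin; loss of luminescence reflects streptokinase promoter inhibition or plain growth inhibition; 0% = median of DMSO wells and 100% = positive control at its reference dose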
IDE cell inh – human IDE inhibitors in live cells, primary screen, fluorescence polarization, HEK cells, FAbetaB substrate | Insulin-degrading enzyme (Homo sapiens), P14735 | FAbetaB cleavage | inhibition, % at 5.59 µM | 320,000 compounds, 0.41% hits;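 active = percent inhibition above the average of all tested compounds plus 3 SD, set per screening campaign, cut at about 16% in these data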;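 also: IDE supplied by intact live HEK cells; FP after avidin binding of uncleaved biotin substrate so inhibition keeps polarization high; 0% = DMSO wells and 100% = 60 µM reference IDE inhibitor Ii1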
IDE cell activ – human IDE activators in live cells, primary screen, fluorescence polarization, HEK cells, FAbeta-B substrate; Insulin-degrading enzyme (Homo sapiens), P14735; FAbeta-B cleavage; 0% vehicle, 100% cell-free pure enzyme wells; activation, % at 5.96 µM; 340,000 compounds, 0.073% hits; AID 493087, 2011;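 active = activation above the mean of all tested compounds plus 3 SD, set per screening campaign, cut at about 17% in these data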
PP5 primary – PP5 phosphatase inhibitors, primary screen, biochemical, fluorescence; purified PP5c, OMFP substrate fluorescence; inhibition, % at 6.7 µM; 320,000 compounds, 0.18% hits; AID 1987, 2009;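 active = inhibition above the campaign's mean inhibition across all tested compounds plus 3 SD, cut at about 9.5% in these data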;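 also: 0% = DMSO only and 100% = 100 µM cantharidin control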
Exocytosis inh – LAMP-1 surface exposure blockers, TALL-104 cells – cell-based, flow cytometry, MLPCN library, primary screen; TALL-104 LAMP-1 surface exposure; cells stimulated with thapsigargin and PMA; inhibition, % at 10 µM; 360,000 compounds, 0.66% hits; AID 651702, 2012;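 active = inhibition above about 55%, limit read from the data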
Active calls of the source: *.

What do the screens show for `COc1ccc(/C=C/c2nc3cc(-c4ccccc4)ccc3o2)cc1O`?
PP1 counter: -0.3; SKKanGAS inh: 88.1*; IDE cell inh: 8.0; IDE cell activ: -0.2; PP5 primary: 4.3; Exocytosis inh: -1.5

Results for CCCCCCCCN1C(=O)[C@H](CC(=O)NCCc2ccccc2OC)C[C@@]2(C(=O)OC)CC(C)(C)CC=C12 ?
Exocytosis inh: -0.9

Results for Cc1ccc(Cn2c(=N)c(C(=O)NCc3ccco3)cc3c(=O)n4ccccc4nc32)cc1 ?
PP1 counter: 15.7*; SKKanGAS inh: 4.5; IDE cell inh: 5.2; IDE cell activ: -5.3; PP5 primary: 4.6; Exocytosis inh: 27.5

What do the screens show for `Cc1ccc(-n2nnnc2SCC(=O)NC(=O)Nc2ccc3c(c2)OCCO3)cc1`?
PP1 counter: 4.8; SKKanGAS inh: 49.9*; IDE cell inh: -1.8; IDE cell activ: -1.5; PP5 primary: 0.9; Exocytosis inh: -1.6

What do the screens show for `Cc1ccc(C(=O)C2=C(O)C(=O)N(CCCn3ccnc3)C2c2ccc(OC(C)C)cc2)o1` (stereo not given)?
PP1 counter: 15.3*; SKKanGAS inh: 4.5; IDE cell inh: -1.4; IDE cell activ: 6.2; PP5 primary: -8.7; Exocytosis inh: 3.8

Results for O=C1CCC(C(=O)OCC(=O)Nc2ccccc2Br)=NN1 ?
Exocytosis inh: -3.7

Results for CCOc1ccc(CCNC(=O)c2cn(C)c3ccc(S(=O)(=O)N4CCOCC4)cc3c2=O)cc1OCC ?
PP1 counter: -1.1; SKKanGAS inh: 0.7; IDE cell inh: 4.4; IDE cell activ: -0.7; PP5 primary: -1.3; Exocytosis inh: 7.1

What do the screens show for `OC1(CNCc2cn[nH]c2-c2cc3ccccc3o2)CCCCC1`?
PP1 counter: -0.3; SKKanGAS inh: -5.6; IDE cell inh: 2.4; IDE cell activ: -0.5; PP5 primary: 1.1; Exocytosis inh: 2.5

How did CC(=O)OCCn1c2nc(=O)[nH]c(=O)c-2nc2cc(C)c(C)cc21 do in these assays?
SKKanGAS inh: 0.4; IDE cell activ: 75.0*; Exocytosis inh: inconclusive

How did CC(C)OC(=O)CN1C(=O)S/C(=C/c2ccc(N3CCCCC3)o2)C1=O do in these assays?
PP1 counter: -1.2; SKKanGAS inh: 3.8; IDE cell inh: 4.6; IDE cell activ: -28.4; PP5 primary: -4.1; Exocytosis inh: 63.3*

How did CC(=O)Nc1nc2n(n1)C(c1ccccc1)C=C(c1ccccc1)N2 (stereo not given) do in these assays?
PP1 counter: -2.1; SKKanGAS inh: -7.5; IDE cell inh: 2.3; IDE cell activ: 3.7; PP5 primary: -0.9; Exocytosis inh: -1.6

How did COCCCNc1nc(CC(C)C)nc2c1nnn2Cc1ccccc1 do in these assays?
PP1 counter: -3.5; SKKanGAS inh: 0.1; IDE cell inh: -2.4; IDE cell activ: 0.5; PP5 primary: 2.5; Exocytosis inh: -5.1

Results for CCOC(=O)C1(Cc2ccc(Cl)cc2)CCN(C(=O)CCc2ccncc2)CC1 ?
PP1 counter: -2.5; SKKanGAS inh: -11.2; IDE cell inh: 0.2; IDE cell activ: 3.2; PP5 primary: 0.4; Exocytosis inh: -2.4

How did COc1ccc(/C=C(/NC(=O)c2ccc(OC)c(OC)c2)C(=O)NCCCn2ccnc2)cc1 do in these assays?
PP1 counter: -1.7; SKKanGAS inh: 0.0; IDE cell inh: -0.1; IDE cell activ: 2.5; PP5 primary: 3.6; Exocytosis inh: -2.1

What do the screens show for `COc1ccc(CC(=O)Nc2ccc(-c3cn4ccccc4n3)cc2)cc1`?
PP1 counter: -1.8; SKKanGAS inh: -3.3; IDE cell inh: 7.9; IDE cell activ: 6.8; PP5 primary: 4.6; Exocytosis inh: -1.0

What do the screens show for `Brc1ccc(-c2cn3nc4c(nc3n2)CCCC4)cc1`?
PP1 counter: -0.4; SKKanGAS inh: 11.1; IDE cell inh: -4.0; IDE cell activ: -2.3; PP5 primary: -2.8; Exocytosis inh: -1.5
